Assay results: PubChem BioAssay (NCI)
Compounds without any hit were thinned out: in the full panel of roughly 79,000, 15% have a hit. Activity calls are given as the source filed them. No stated cut-off is given here; in the data, active means growth inhibition above about 70%; inactive means the rest.

Key:
[1] = NCI Yeast Anticancer Drug Screen. Data for the rad50 strain (AID 155);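 further: 0% = growth of vehicle-only cultures of the same strain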; settings: S. cerevisiae rad50 strain growth inhibition; at 50.0 µM; active compounds read high
In short: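 Genetically altered yeast (DNA repair pathway); compound treatment; growth inhibition vs vehicle ctrl.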

[2] = NCI Yeast Anticancer Drug Screen. Data for the mec2-1 strain (AID 157); settings: S. cerevisiae mec2-1 strain, at 50.0 µM, active compounds read high
In short: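 Using mec2-1 yeast: add compound, measure growth, express inhibition versus vehicle-treated cultures.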

[3] = NCI Yeast Anticancer Drug Screen. Data for the sgs1 mgt1 strain (AID 161);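 further: 0% = growth of cultures given vehicle only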; settings: S. cerevisiae sgs1 mgt1 strain, at 50.0 µM, active compounds read high
In short: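 Yeast cells carrying a defined DNA-repair defect were exposed to test compounds. Growth inhibition was measured relative to vehicle-treated controls.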

[4] = NCI Yeast Anticancer Drug Screen. Data for the cln2 rad14 strain (AID 165);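 further: 0% = growth equal to vehicle treated cultures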; settings: S. cerevisiae cln2 rad14 strain, at 50.0 µM, active compounds read high
In short: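 Yeast strain cln2 rad14, bearing defects in cell cycle control and DNA repair, serves as the test system; values reflect growth inhibition compared with vehicle.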

[5] = NCI Yeast Anticancer Drug Screen. Data for the bub3 strain (AID 167); settings: S. cerevisiae bub3 mutant strain, at 50.0 µM, active compounds read high
In short: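 Yeast carrying a defined mutation is treated with each compound, and growth is compared with that of vehicle-exposed cells to give inhibition.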

[6] = NCI Yeast Anticancer Drug Screen. Data for the mlh1 rad18 strain (AID 175); settings: S. cerevisiae mlh1 rad18 strain growth inhibition; at 50.0 µM; active compounds read high
In short: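 Steps: expose repair-defective yeast to compound; measure growth; express inhibition against vehicle-treated controls.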

Measured: growth inhibition

CC1=C(c2ccco2)C(c2ccco2)OC1=O (stereo unspecified)
inactive: [1] 8.45% | [2] 27.2% | [3] 15.9% | [4] -16.6% | [5] 18.3% | [6] -7.3%

O=C1C/C(=C\c2cccc([N+](=O)[O-])c2)C(=O)N1
inactive: [1] 9.7% | [2] 11.3% | [3] -5.4% | [4] -11.3% | [5] -2.8% | [6] -3.2%

COc1ccc2nc3c(Cl)cccc3c(Cl)c2c1
inactive: [1] 28.4% | [2] 38.5% | [3] 3.4% | [4] 4.6% | [5] 7.35%
active: [6] 81.5%

O=[N+]([O-])c1ccc(CN(Cc2ccc([N+](=O)[O-])cc2)c2ccc3c(c2)C(O)c2ccccc2-3)cc1 (stereo unspecified)
inactive: [1] 9.95% | [2] 1% | [3] 7.8% | [4] 7.85% | [5] 1.8% | [6] 12.2%

CCOC(=O)C(NC(=O)Cc1ccccc1)C(=O)O (stereo unspecified)
inactive: [1] -18.8% | [2] 15.5% | [3] -3.2% | [4] -6.4% | [5] -1.65% | [6] 3.35%

COC(=O)C(=O)OC
inactive: [1] 27.1% | [2] -10% | [3] -11.3% | [4] -39% | [5] 1.15% | [6] -3.35%

CCOC(=O)CCCN(c1ccc(OC)c(OC)c1)S(=O)(=O)c1ccc(C)cc1
inactive: [1] 32.1% | [2] 12.7% | [3] 43% | [4] 18.8% | [5] 16.4% | [6] 34.2%

COc1ccc(/C(=N\NC(=O)C(N)=O)C(c2ccc(OC)cc2)C2(O)C(=O)Nc3c(Cl)cccc32)cc1 (stereo unspecified)
inactive: [1] -9.45% | [2] -15.4% | [3] -49.5% | [4] 32.5% | [5] 0.3% | [6] -23.1%

O=C(Cn1c(=O)oc2ccc(C(=O)c3ccc(F)cc3)cc21)c1ccccc1
inactive: [1] -21.4% | [2] -24.5% | [3] -6.25% | [4] -27.9% | [5] -0.2% | [6] -26.9%

NC(N)=NC(=O)c1ccc(N)cc1
inactive: [1] -13.6% | [2] -2.25% | [3] -0.1% | [4] -7.35% | [5] -3.4% | [6] 23.5%

CC(=O)S
inactive: [1] -36.5% | [2] -18.4% | [3] -11.9% | [4] -24.2% | [5] 6.35% | [6] 5.7%

O=C(NCC1(O)CCCCC1)c1ccccc1
inactive: [1] 3.65% | [2] -14.2% | [3] -5.55% | [4] -8.35% | [5] 3.8% | [6] 1.3%

Cc1ccc(Cl)cc1NC(=O)C(Br)C(Br)C(=O)O (stereo unspecified)
active: [1] 93.2% | [2] 99.4% | [3] 99.5% | [4] 90.2% | [5] 99% | [6] 98.8%

CCC(c1ccc(O)cc1)c1cc2c(cc1OCC(=O)OC)OCO2 (stereo unspecified)
inactive: [1] -5.1% | [2] -9.3% | [3] -4.65% | [4] -6.75% | [5] 0.65% | [6] 10.2%

Cc1ccc(S(=O)(=O)/C(C#N)=C\N2CC(=O)NC2=S)cc1
inactive: [1] -20.1% | [2] -21.1% | [3] -23.2% | [4] -10.3% | [5] -13.9% | [6] -25.6%

COCCNc1cncc(C(N)=O)c1
inactive: [1] 15% | [2] 6.9% | [3] 9.15% | [4] -19.2% | [5] 2.45% | [6] 10.9%

COc1cccc2c1C(=O)C1(O)CCCCC21 (stereo unspecified)
inactive: [1] -55.8% | [2] -41.6% | [3] -65.3% | [4] -21.4% | [5] -59.5% | [6] -25.7%

Brc1ccc(-c2ccc(-c3ccc(Br)cc3)s2)cc1
inactive: [1] 30.4% | [2] 13.8% | [3] 36.5% | [4] 19.8% | [5] -1.55% | [6] 4%

CCCCCCCCCCCCCCCC(=O)N(CCCCCCCCCCC(=O)O)CC(O)C(O)C(OC1OC(CO)C(O)C(O)C1O)C(O)CO (stereo unspecified)
inactive: [1] -8.15% | [2] -23.6% | [3] 10.2% | [4] -22.3% | [5] 50.6% | [6] -15.8%

Cc1cc(-c2cc(C)on2)no1
inactive: [1] -44.7% | [2] -2.75% | [3] -15.9% | [4] -30.1% | [5] -6.15% | [6] -3.25%

Cc1ccc(S(=O)(=O)OCC2C(COS(=O)(=O)c3ccc(C)cc3)C3C4C5C2C2C3C4C52)cc1 (stereo unspecified)
inactive: [1] -15.9% | [2] -0.3% | [3] 9.75% | [4] 13.8% | [5] -5.5% | [6] -21.5%

N#CC(/C(=N/NC(N)=S)C(=O)Nc1cccc(Cl)c1)c1ccccc1 (stereo unspecified)
inactive: [1] -23.9% | [2] 13.8% | [3] 10.4% | [4] 18.3% | [5] 12.9% | [6] 31.2%

COC(=O)c1c(C)c(C)cc(C)c1C
inactive: [1] -0.9% | [2] -13.2% | [3] -4.1% | [4] 11.7% | [5] -7.1% | [6] -9.5%

COc1cc(O)c(C(C)=O)c(O)c1O
inactive: [1] -20.4% | [2] -12.8% | [3] -3.1% | [4] -36.7% | [5] 4.8% | [6] 6.45%

OCCCCCCN=Cc1ccccc1O.OCCCCCCN=Cc1ccccc1O.[Cu]
active: [3] 72.2%
inactive: [1] 47.9% | [2] -1.2% | [4] -48.2% | [5] 4.25% | [6] 14.8%

CC(C)=CC1C(COC(=O)c2ccccc2Cl)C1(C)C (stereo unspecified)
inactive: [1] 1% | [2] -8.3% | [3] -2.9% | [4] -27.9% | [5] -12.4% | [6] 18.8%

O=c1oc2ccccc2cc1F
inactive: [1] 16.4% | [2] 7.2% | [3] -9.75% | [4] 5.3% | [5] 16.9% | [6] 21.4%

N#Cc1c(-c2ccc(Cl)cc2)c2c(n(C3OC(CO)C(O)C(O)C3O)c1=S)CCC2 (stereo unspecified)
inactive: [1] 12.5% | [2] 32.1% | [3] 61.3% | [4] 31.9% | [5] 50.4% | [6] 42.4%

C[S+](C)CCS(=O)(=O)[O-]
inactive: [1] 10.3% | [2] -6.45% | [3] -2.1% | [4] -30.4% | [5] 4.95% | [6] -13.2%

COc1cccc[n+]1C
inactive: [1] 10.2% | [2] 3.45% | [3] -2.15% | [4] 8.3% | [5] 5.4% | [6] 7.45%

CCC1OC(=O)C(CC)OC1=O (stereo unspecified)
inactive: [1] -5.75% | [2] -20.2% | [3] -25.6% | [4] -2.05% | [5] -28.9% | [6] -24.4%

N=c1ncn(Cc2ccccc2)c2nc[nH]c12
inactive: [1] -2.4% | [2] 2% | [3] 1.3% | [4] -3.6% | [5] 10% | [6] -4%

COc1ccc2ccccc2c1Cc1c(O)ccc2ccccc12
inactive: [1] 15.7% | [2] -4.55% | [3] 0.75% | [4] -40% | [5] -3.1% | [6] 8%

Cc1ccc(S(=O)(=O)NC(CC(C)C)C(=O)O)cc1 (stereo unspecified)
inactive: [1] 6.65% | [2] -10.6% | [3] -4.55% | [4] -34.2% | [5] 1.3% | [6] 0.45%

CC/C(=C(\CC)c1ccc(OC2C=CCCC2)cc1)c1ccc(OC2C=CCCC2)cc1 (stereo unspecified)
inactive: [1] 28.3% | [2] -4.7% | [3] 7% | [4] -2.55% | [5] -13.8% | [6] -0.1%

FC(F)(F)c1ccc(C2ON=C(c3ccccc3)N2C23CC4CC(CC(C4)C2)C3)cc1 (stereo unspecified)
inactive: [1] 17.1% | [2] 4.1% | [3] 25.1% | [4] -0.4% | [5] -7.5% | [6] 1.25%

CCCCCCCCCCCCCCCc1ccc([N+](=O)[O-])c(O)c1
inactive: [1] -2.25% | [2] 33.5% | [3] 7.1% | [4] -8.75% | [5] 51.7% | [6] 35.9%

CC(NC(=O)CNC(=O)CNC(=O)OCc1ccccc1)C(=O)OCc1ccccc1 (stereo unspecified)
inactive: [1] 4.35% | [2] 1.4% | [3] -3.65% | [4] -3.65% | [5] 1.45% | [6] 5.4%

O=C1CCc2ccccc2-c2ccccc21
inactive: [1] 17.9% | [2] 5% | [3] -12.1% | [4] -32% | [5] -5.3% | [6] 5.4%

CCOC(=O)CSc1[nH]c(NC(=S)Nc2ccccc2)c(C(N)=O)c1C(N)=O
inactive: [1] -14.2% | [2] -8.2% | [3] 23.7% | [4] -1.2% | [5] 7.5% | [6] -4.45%

CCc1ccc(-n2c(C)nc3[nH]cc(C)c3c2=N)cc1
inactive: [1] -13.6% | [2] -3.35% | [3] -11.9% | [4] -12.3% | [5] -2.65% | [6] -10.4%
